From the supplement of paper PMC10849652
Targets with a hit are over-represented here; the source holds about 7,900 in all. About 0.6% of all pairs of compound and target were hits.

Experiments:
Assay in all cases: log2 fold change, soluble protein after heating vs DMSO (PISA); higher = thermal stabilisation; K562 cells, 10 uM, 30 min; active = over 0.2 and 3.5 SD of the protein, either way, in both replicates (recomputed)
Tubastatin A = compound: CN1CCc2c(c3ccccc3n2Cc2ccc(C(=O)NO)cc2)C1 [Tubastatin A]
In short: (§1)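 K562 cells at 2×10^6 cells/mL were given 10 μM compound for 30 min. Aliquots then went through 3 min of heating across 48°C-58°C, were pooled, and were extracted in PBS with 0.5% NP-40 at 4°C, and the supernatant after 21,000xg for 90 min was quantified by TMTpro 16plex LC-MS/MS with channel sums equalised. Thermal stability relative to control samples, from duplicates, is given as log2 fold change.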

defactinib = compound: CNC(=O)c1ccc(Nc2ncc(C(F)(F)F)c(NCc3nccnc3N(C)S(C)(=O)=O)n2)cc1 [defactinib]
In short: as §1

[1] = compound: COC(=O)[C@H](CCSC)NC(=O)C1=C(C=C(C=C1)NC[C@H](CS)N)C2=CC=CC=C2
In short: as §1

saracatinib = compound: CN1CCN(CCOc2cc(OC3CCOCC3)c3c(Nc4c(Cl)ccc5c4OCO5)ncnc3c2)CC1 [saracatinib]
In short: as §1

sotrastaurin = compound: CN1CCN(c2nc(C3=C(c4c[nH]c5ccccc45)C(=O)NC3=O)c3ccccc3n2)CC1 [sotrastaurin]
In short: as §1

alvocidib = compound: CN1CC[C@H](c2c(O)cc(O)c3c(=O)cc(-c4ccccc4Cl)oc23)[C@H](O)C1 [alvocidib]
In short: as §1

[2] = compound: CNC(=O)C1=CC=CC=C1NC2=NC(=NC=C2Cl)NC3=C(C=C(C=C3)N4CCOCC4)OC
In short: as §1

rucaparib = compound: CNCc1ccc(-c2[nH]c3cc(F)cc4c3c2CCNC4=O)cc1 [rucaparib]
In short: as §1

[3] = compound: CNc1nc(-c2ccc3c(N)n[nH]c3c2)cc(N2C[C@@H](C(=O)NC3CCCCC3)CC[C@H]2C)n1
In short: as §1

encorafenib = compound: COC(=O)N[C@@H](C)CNc1nccc(-c2cn(C(C)C)nc2-c2cc(Cl)cc(NS(C)(=O)=O)c2F)n1 [encorafenib]
In short: as §1

Measured: log2 fold change

FADS1 (UniProt F5GYH4)
inactive: Tubastatin A 0.123 | defactinib 0.06 | [1] 0.123

ELAC1 (UniProt Q9H777)
inactive: saracatinib 0.094 | sotrastaurin 0.006 | alvocidib 0.051 | [2] -0.056 | defactinib -0.031 | rucaparib 0.153 | [3] 0.049 | encorafenib 0.063 | [1] 0.022

EDRF1 (UniProt Q3B7T1)
Sequence of UniProt Q3B7T1 (Q3B7T1 whole entry, looked up): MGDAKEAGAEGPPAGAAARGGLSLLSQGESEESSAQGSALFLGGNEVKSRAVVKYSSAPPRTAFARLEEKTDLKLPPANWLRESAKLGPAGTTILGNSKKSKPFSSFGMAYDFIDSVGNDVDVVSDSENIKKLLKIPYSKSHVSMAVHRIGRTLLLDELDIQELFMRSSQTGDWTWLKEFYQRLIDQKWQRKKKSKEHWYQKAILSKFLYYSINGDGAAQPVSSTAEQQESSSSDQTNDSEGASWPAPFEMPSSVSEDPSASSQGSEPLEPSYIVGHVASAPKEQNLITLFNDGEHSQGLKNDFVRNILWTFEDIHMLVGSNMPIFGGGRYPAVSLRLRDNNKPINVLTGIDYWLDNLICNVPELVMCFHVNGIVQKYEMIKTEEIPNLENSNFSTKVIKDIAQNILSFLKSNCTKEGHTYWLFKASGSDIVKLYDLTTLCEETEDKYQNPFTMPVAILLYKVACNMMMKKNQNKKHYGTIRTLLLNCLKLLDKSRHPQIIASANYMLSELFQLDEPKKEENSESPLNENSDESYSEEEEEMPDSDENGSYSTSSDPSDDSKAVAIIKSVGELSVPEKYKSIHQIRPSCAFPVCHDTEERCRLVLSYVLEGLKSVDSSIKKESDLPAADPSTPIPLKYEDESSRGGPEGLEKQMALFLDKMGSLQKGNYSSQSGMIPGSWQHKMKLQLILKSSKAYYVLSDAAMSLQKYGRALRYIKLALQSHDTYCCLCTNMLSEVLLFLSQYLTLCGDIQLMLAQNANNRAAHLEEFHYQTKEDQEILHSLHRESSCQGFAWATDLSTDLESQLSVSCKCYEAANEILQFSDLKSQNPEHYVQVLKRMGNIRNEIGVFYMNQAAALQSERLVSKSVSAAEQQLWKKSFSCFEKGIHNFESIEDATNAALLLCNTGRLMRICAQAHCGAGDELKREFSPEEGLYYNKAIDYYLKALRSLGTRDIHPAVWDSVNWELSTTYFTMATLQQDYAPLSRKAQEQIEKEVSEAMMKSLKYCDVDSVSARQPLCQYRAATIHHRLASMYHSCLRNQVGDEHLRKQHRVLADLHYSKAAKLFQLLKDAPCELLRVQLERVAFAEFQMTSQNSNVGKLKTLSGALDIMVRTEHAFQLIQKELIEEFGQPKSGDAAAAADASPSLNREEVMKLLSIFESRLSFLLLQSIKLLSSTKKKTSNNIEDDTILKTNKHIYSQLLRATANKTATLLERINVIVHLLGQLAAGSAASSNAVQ
inactive: saracatinib 0.104 | sotrastaurin 0.012 | alvocidib -0.006 | [2] -0.111 | rucaparib 0.098 | [3] 0.07 | encorafenib 0.058

DHPS (UniProt M0R1T2)
inactive: sotrastaurin -0.06

DOLPP1 (UniProt Q86YN1)
inactive: alvocidib -0.059 | Tubastatin A -0.066 | [2] 0.012 | defactinib -0.134 | rucaparib 0.087 | encorafenib -0.057 | [1] 0.156

FAM135A (UniProt Q9P2D6)
inactive: sotrastaurin -0.192 | [2] 0.004 | defactinib -0.131 | [1] 0.003

EIF2AK3 (UniProt Q9NZJ5)
Sequence of UniProt Q9NZJ5 (Q9NZJ5 whole entry, looked up): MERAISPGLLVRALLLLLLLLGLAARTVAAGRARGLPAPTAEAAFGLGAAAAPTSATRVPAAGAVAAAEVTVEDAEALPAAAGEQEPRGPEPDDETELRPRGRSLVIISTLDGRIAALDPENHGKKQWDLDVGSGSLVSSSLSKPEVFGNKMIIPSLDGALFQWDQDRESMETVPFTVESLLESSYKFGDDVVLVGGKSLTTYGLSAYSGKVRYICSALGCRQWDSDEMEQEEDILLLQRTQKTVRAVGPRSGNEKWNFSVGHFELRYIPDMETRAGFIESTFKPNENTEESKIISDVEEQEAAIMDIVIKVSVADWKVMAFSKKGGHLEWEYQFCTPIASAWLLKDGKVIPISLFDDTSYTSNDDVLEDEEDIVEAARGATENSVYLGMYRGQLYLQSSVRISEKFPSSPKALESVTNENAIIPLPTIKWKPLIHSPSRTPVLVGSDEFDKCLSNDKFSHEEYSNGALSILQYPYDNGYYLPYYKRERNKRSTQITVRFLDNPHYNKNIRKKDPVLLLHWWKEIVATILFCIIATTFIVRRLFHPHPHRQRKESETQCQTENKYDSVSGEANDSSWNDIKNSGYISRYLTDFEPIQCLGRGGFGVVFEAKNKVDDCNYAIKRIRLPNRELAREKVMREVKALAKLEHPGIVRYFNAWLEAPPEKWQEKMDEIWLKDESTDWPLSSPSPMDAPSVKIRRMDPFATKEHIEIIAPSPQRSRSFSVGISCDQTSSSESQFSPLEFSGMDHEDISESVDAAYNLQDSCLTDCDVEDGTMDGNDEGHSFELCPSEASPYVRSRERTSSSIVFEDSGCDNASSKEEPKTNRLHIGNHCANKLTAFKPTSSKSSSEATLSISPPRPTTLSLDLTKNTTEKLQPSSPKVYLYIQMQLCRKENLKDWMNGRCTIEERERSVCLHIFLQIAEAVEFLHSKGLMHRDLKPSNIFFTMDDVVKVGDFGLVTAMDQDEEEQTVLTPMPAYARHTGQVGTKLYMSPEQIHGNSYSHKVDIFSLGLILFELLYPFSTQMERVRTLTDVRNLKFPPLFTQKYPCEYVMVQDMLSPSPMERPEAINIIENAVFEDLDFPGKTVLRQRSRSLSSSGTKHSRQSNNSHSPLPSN
inactive: saracatinib -0.019 | alvocidib 0.045 | Tubastatin A 0.039 | [2] 0.183 | rucaparib -0.125 | [3] 0.082 | encorafenib -0.216

FAM207A (UniProt Q9NSI2)
inactive: saracatinib 0.005 | sotrastaurin -0.115 | Tubastatin A 0.106 | [2] 0.028 | defactinib 0 | rucaparib 0.064 | [3] 0.007 | encorafenib 0.149 | [1] 0.031

CTNNBL1 (UniProt Q8WYA6)
inactive: defactinib -0.513 | rucaparib 0.137 | encorafenib 0.121 | [1] -0.19

FAM160A2 isoform 2 (UniProt Q8N612)
Sequence of UniProt Q8N612 (Q8N612 whole entry, looked up): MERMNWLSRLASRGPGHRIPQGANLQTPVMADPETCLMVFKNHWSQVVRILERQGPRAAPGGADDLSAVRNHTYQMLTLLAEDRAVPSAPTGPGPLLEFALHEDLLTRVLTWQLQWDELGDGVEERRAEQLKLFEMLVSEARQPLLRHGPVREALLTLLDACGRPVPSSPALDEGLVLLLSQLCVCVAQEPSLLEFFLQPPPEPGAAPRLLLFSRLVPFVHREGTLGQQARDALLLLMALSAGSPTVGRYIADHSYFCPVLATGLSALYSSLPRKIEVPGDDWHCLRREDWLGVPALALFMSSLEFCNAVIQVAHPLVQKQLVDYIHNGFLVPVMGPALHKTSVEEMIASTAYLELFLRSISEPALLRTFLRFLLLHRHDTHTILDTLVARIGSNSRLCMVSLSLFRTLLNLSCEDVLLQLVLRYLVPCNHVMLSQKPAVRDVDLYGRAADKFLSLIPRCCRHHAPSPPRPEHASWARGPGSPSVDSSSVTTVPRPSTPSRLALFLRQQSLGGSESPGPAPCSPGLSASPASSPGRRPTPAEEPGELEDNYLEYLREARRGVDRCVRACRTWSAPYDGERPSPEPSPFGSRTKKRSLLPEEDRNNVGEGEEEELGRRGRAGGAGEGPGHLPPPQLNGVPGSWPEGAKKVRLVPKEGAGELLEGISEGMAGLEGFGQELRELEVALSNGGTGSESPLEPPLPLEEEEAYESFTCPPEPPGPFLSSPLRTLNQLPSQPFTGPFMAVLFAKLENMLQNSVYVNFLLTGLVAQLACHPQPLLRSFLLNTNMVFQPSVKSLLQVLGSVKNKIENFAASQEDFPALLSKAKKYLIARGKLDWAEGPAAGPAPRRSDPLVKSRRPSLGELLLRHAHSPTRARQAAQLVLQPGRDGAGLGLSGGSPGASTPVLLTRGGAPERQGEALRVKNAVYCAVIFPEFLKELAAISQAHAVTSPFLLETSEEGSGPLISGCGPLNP
inactive: saracatinib -0.066 | alvocidib -0.016 | Tubastatin A -0.17 | defactinib -0.002 | rucaparib -0.085 | [3] -0.064 | encorafenib -0.168 | [1] 0.128

EIF3J isoform 2 (UniProt O75822)
inactive: saracatinib 0.035 | sotrastaurin 0.075 | Tubastatin A -0.082 | [2] -0.021 | defactinib -0.085 | [3] -0.04 | [1] -0.008

ELMO1 (UniProt Q92556)
inactive: saracatinib 0.051 | sotrastaurin 0.046 | [2] -0.074 | defactinib -0.045 | [3] 0.041 | [1] -0.222

DCAF4 (UniProt Q8WV16)
Sequence of UniProt Q8WV16 (Q8WV16 whole entry, looked up): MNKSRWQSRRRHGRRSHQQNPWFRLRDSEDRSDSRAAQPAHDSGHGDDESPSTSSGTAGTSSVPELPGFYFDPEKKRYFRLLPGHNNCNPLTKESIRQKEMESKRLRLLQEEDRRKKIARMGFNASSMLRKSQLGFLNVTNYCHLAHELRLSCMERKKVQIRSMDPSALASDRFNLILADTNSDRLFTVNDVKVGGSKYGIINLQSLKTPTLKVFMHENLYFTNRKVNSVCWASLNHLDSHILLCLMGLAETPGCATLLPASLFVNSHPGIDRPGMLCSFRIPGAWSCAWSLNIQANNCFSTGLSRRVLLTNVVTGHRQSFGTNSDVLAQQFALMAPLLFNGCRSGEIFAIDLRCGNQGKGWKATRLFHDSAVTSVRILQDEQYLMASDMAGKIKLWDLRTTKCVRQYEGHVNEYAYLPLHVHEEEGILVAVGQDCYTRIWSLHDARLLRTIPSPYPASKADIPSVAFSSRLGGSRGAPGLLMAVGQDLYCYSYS
inactive: saracatinib -0.097 | sotrastaurin 0.027 | rucaparib -0.346 | [3] 0.193 | encorafenib 0.103

ERF (UniProt P50548)
inactive: sotrastaurin -0.058 | Tubastatin A 0.377 | [2] 0.069

DBNL (UniProt Q9UJU6)
inactive: alvocidib -0.142

EGR1 (UniProt P18146)
Sequence of UniProt P18146 (P18146 whole entry, looked up): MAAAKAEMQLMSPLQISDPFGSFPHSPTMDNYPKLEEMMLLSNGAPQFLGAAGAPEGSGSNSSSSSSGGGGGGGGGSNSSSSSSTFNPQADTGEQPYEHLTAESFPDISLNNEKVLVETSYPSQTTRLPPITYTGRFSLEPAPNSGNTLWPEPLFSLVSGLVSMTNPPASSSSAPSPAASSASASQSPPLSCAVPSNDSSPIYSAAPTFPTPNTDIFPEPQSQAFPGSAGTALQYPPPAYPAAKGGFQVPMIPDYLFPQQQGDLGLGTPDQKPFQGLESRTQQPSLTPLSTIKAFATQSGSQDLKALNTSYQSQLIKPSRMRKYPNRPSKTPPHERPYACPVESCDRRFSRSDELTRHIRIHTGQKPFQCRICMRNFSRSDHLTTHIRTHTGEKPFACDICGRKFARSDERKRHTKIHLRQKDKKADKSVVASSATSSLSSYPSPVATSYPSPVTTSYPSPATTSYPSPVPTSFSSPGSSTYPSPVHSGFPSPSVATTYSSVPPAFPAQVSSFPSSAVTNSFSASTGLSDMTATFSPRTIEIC
inactive: sotrastaurin -0.481 | alvocidib -0.604 | Tubastatin A 0.129 | [2] -0.147 | [1] 0.041
active: defactinib -0.841

DLK1 (UniProt P80370)
inactive: saracatinib 0.021 | alvocidib 0.03 | defactinib -0.08 | rucaparib -0.023 | [3] -0.09 | encorafenib -0.032 | [1] 0.159

DNAL1 (UniProt Q4LDG9)
inactive: saracatinib -0.081 | alvocidib -0.121 | defactinib -0.14 | [3] 0.062 | [1] -0.13

CYP24A1 (UniProt Q07973)
inactive: saracatinib -0.144 | Tubastatin A 0.365 | [2] -0.075 | defactinib 0.394 | rucaparib 0.115 | [3] 0.078 | encorafenib 0.075 | [1] 0.016

EEF1D isoform 3 (UniProt P29692)
inactive: Tubastatin A 0.147 | [2] -0.03

DNM2 isoform 4 (UniProt P50570)
inactive: saracatinib -0.126 | sotrastaurin -0.024 | alvocidib -0.072 | [2] -0.088 | rucaparib -0.268 | [3] -0.235 | encorafenib 0.107

FAM117B (UniProt Q6P1L5)
inactive: saracatinib -0.004 | alvocidib -0.117 | Tubastatin A 0.084 | [2] -0.035 | defactinib -0.494 | rucaparib -0.013 | [3] -0.223 | encorafenib -0.092 | [1] -0.341

ENTR1 (UniProt Q96C92)
inactive: saracatinib -0.131 | [2] -0.03 | defactinib 0.022 | [3] -0.039
active: [1] -0.486

EHBP1 (UniProt Q8NDI1)
inactive: alvocidib -0.085 | Tubastatin A 0.045 | rucaparib 0.135 | encorafenib -0.058

EIF4G1 (UniProt Q04637)
inactive: saracatinib -0.112 | alvocidib 0.047 | Tubastatin A 0.006 | defactinib -0.08 | [3] -0.017 | [1] 0.014

DYNC1I2 isoform 2 (UniProt Q13409)
inactive: sotrastaurin 0.062 | alvocidib 0 | Tubastatin A -0.028 | [2] -0.021 | rucaparib -0.034 | encorafenib -0.108

DNAJB1 (UniProt M0R128)
inactive: alvocidib 0.082 | Tubastatin A -0.058 | defactinib -0.073 | [1] 0.18

DCAF12 (UniProt Q5T6F0)
inactive: sotrastaurin 0.058 | rucaparib 0.199 | encorafenib 0.112

ENTPD7 (UniProt Q9NQZ7)
inactive: saracatinib 0.155 | sotrastaurin 0.17 | Tubastatin A 0.064 | [2] -0.162 | rucaparib -0.078 | [3] 0.136 | encorafenib -0.26

EID1 (UniProt Q9Y6B2)
inactive: sotrastaurin -0.049 | Tubastatin A 0.599 | [2] -0.111

DERPC (UniProt P0CG12)
inactive: saracatinib -0.168 | [2] 0.08 | defactinib -0.153 | rucaparib -0.001 | [3] -0.071 | encorafenib -0.109 | [1] 0.063

DENND1A isoform 6 (UniProt Q8TEH3)
inactive: Tubastatin A -0.018 | defactinib -0.081 | [1] -0.024

EPHB4 (UniProt P54760)
inactive: sotrastaurin -0.057

FAM118B (UniProt Q9BPY3)
inactive: sotrastaurin -0.02 | alvocidib -0.142 | Tubastatin A 0.019 | [2] 0.088 | defactinib -0.113 | rucaparib 0.041 | encorafenib 0.029 | [1] -0.037

DDX11 (UniProt Q96FC9)
inactive: saracatinib -0.016 | sotrastaurin -0.248 | Tubastatin A -0.034 | [2] -0.035 | defactinib -0.052 | [3] -0.005 | [1] 0.118

EEF2K (UniProt O00418)
Sequence of UniProt O00418 (O00418 whole entry, looked up): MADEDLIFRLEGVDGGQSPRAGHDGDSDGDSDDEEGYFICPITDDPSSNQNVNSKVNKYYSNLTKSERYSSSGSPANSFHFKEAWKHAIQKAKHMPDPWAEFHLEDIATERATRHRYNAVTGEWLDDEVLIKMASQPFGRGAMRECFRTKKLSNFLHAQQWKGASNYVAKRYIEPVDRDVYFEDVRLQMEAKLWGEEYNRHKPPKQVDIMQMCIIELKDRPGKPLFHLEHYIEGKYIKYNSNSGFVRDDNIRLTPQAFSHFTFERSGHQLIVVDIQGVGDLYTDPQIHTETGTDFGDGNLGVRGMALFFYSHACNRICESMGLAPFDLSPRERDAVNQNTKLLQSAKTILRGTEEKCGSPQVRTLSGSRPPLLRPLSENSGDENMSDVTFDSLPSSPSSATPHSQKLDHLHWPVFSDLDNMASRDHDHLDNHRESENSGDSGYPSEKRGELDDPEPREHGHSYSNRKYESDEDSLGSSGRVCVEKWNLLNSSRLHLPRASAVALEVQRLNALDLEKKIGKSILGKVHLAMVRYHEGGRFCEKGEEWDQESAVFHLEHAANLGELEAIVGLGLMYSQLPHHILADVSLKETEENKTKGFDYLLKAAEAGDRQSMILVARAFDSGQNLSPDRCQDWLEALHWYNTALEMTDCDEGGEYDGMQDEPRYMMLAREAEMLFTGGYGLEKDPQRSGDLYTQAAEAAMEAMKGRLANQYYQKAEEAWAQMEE
inactive: alvocidib 0.194 | [2] 0.064 | defactinib -0.021 | rucaparib 0.1 | encorafenib -0.036 | [1] -0.266

DOP1A (UniProt Q5JWR5)
inactive: [2] -0.052 | defactinib 0.164 | [1] -0.083
